# According to the supplement of paper PMC12350171:
# Counter-ions that a name gives are not always drawn. A number with no mark means an inactive call.
# How the values were obtained:
# Details in all cases: 20 µM
# [1] = test system: Salmonella enterica typhimurium; test: growth AUC normalised to DMSO control (fraction of control); higher = less growth inhibition, active = hit call of the paper
# How it was run: (§1)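 For the AUC endpoint, growth curves were integrated by the trapezoidal rule up to the exponential-to-stationary transition and normalised to DMSO controls on the same plate. The curves came from OD578 readings taken hourly for 24 h, in three biological replicates. Pathogens had been passaged anaerobically twice and inoculated at an OD578 of 0.01 into pre-reduced mGAM plates carrying 20 μM compound and 1% DMSO, sealed with breathable membranes. Medium for Haemophilus parainfluenzae also contained hemin and NAD.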
# Shigella flexneri = test: as above
# How it was run: as §1
# Vibrio cholerae = test: as above
# How it was run: as §1
# [2] = test system: Yersinia pseudotuberculosis; test: as above
# How it was run: as §1
# P. vulgatus RND KO = test: growth AUC normalised to DMSO control (median) (fraction of control); higher = less growth inhibition, active = hit call of the paper
# How it was run: (§2)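 Area under the growth curve, calculated by the trapezoidal rule up to entry into stationary phase, was normalised to vehicle wells on the same plate. Strains had been passaged twice overnight without oxygen and then grown in mGAM in 96-well plates from OD578 0.01, each with an approved-drug library compound at 20 μM in 1% DMSO. OD578 was read hourly over 24 h in an anaerobic incubator, and the median of three biological replicates is given.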
# P. vulgatus WT = test: as above
# How it was run: as §2
# [3] = test system: S. enterica typhimurium WT; test: as above
# How it was run: as §2
# [4] = test system: S. enterica typhimurium tolC KO; test: as above
# How it was run: as §2
# 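For growth AUC normalised to DMSO control (median) in this document: active when median AUC fell below 0.1.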
SMILES,growth AUC normalised to DMSO control [1],growth AUC normalised to DMSO control (Shigella flexneri),growth AUC normalised to DMSO control (Vibrio cholerae),growth AUC normalised to DMSO control [2],growth AUC normalised to DMSO control (P. vulgatus RND KO),growth AUC normalised to DMSO control (P. vulgatus WT),growth AUC normalised to DMSO control [3],growth AUC normalised to DMSO control [4]
"Cc1c(O)c(=O)n(-c2ccccc2)n1C [Antipyrine, 4-hydroxy]",1.01,1.07,1.01,1.03,1.01,1.06,1.01,1
CCN(CC)CCc1nc(-c2ccccc2)no1 [Oxolamine citrate salt],0.99,1.01,1.04,1.03,0.97,0.98,1.01,1.01
CN(C)CC/C=C1/c2ccccc2COc2ccc(CC(=O)O)cc21 [Olopatadine hydrochloride],1.02,0.963,1.03,1.02,0.99,0.984,0.992,0.992
CCOC(=O)c1ccc(OC(=O)CCCCCNC(=N)N)cc1 [Gabexate mesilate],0.993,0.973,0.987,0.932,0.985,1,1,0.325
C#C[C@]1(O)CC[C@H]2[C@@H]3CCC4=C(CCC(=O)C4)[C@H]3CC[C@@]21C [Norethynodrel],1,1,0.994,0.992,0.992,1.01,0.996,0.993
CN(C)CCOc1ccc(/C(=C(/CCCl)c2ccccc2)c2ccccc2)cc1 [Toremifene],1.01,1.05,1.05,1.06,0.973,1.01,1.02,0.983
"C[C@H]1C[C@@H]2[C@H]([C@@H](O)C[C@@]3(C)[C@H]2CC[C@]3(O)C(=O)CO)[C@@]2(C)C=CC(=O)C=C12 [Methylprednisolone, 6-alpha]",0.997,0.998,0.997,0.993,0.96,0.982,1,1
"N[C@H]1CONC1=O [(S,-) Cycloserine]",1.01,1.03,1.04,1.04,0.897,0.954,0.997,0.996
C#C[C@]1(O)CC[C@H]2[C@@H]3CCC4=CC(=O)CC[C@@H]4[C@H]3CC[C@@]21C [Norethindrone],1.01,0.977,0.996,0.988,0.997,1.03,1.01,0.993
N=C(N)NCCN1CCCCCCC1 [Guanethidine sulfate],1.01,0.988,1.04,1.03,1.02,1.01,1.01,1.01
CC(=O)NC[C@H]1CN(c2ccc(N3CCOCC3)c(F)c2)C(=O)O1 [Linezolid],0.885 (active),0.806 (active),0.0187 (active),0.916,0.00951 (active),0.011 (active),0.918,0.223
CCN(CC)CCOC(=O)C(Cc1cccc2ccccc12)CC1CCCO1 (centres undefined) [Nafronyl oxalate],0.985,0.977,0.943,0.992,0.993,0.989,0.994,0.959
COC(=O)Nc1nc2cc(C(=O)c3cccs3)ccc2[nH]1 [Nocodazole],1.01,1.02,0.979,1,1.01,1.02,1.01,0.975
CN(C)CCCSC(=N)N [Dimaprit dihydrochloride],0.991,1,0.986,1,0.99,0.999,1,1.01
C[C@H](CCC(=O)O)[C@H]1CC[C@H]2[C@@H]3C(=O)C[C@@H]4CC(=O)CC[C@]4(C)[C@H]3CC(=O)[C@]12C [Dehydrocholic acid],0.98,0.968,0.983,0.957,1.01,0.983,0.999,0.66
COc1ccc(C(Cl)=C(c2ccc(OC)cc2)c2ccc(OC)cc2)cc1 [Chlorotrianisene],0.994,0.944,0.983,1.01,0.96,0.928,0.978,0.993
O=C(Cn1ccnc1[N+](=O)[O-])NCCO [Etanidazole],1.01,1.03,1.03,1.02,0.991,1.01,0.99,1.02
NC(=O)OCC(O)COc1ccc(Cl)cc1 (centres undefined) [Chlorphensin carbamate],1.01,1.01,1.03,1.01,0.992,0.994,1.02,0.987
COc1cc(N)c(Cl)cc1C(=O)NC1CCN(CCCOc2ccc(F)cc2)CC1OC (centres undefined) [Cisapride],1,1.01,0.929,0.989,0.945,0.941,1,0.947
CC(C)NCC(O)c1ccc(NS(C)(=O)=O)cc1 (centres undefined) [Sotalol hydrochloride],1,1.06,1.04,1.02,1.02,1.06,1.01,0.998
Cc1cccn2c(=O)c(-c3nnn[nH]3)cnc12 [Pemirolast potassium],0.968,0.946,0.921,0.964,0.998,1.01,0.993,0.995
C[N+](C)(C)CCOC(N)=O [Carbachol chloride],1.03,1.07,1.08,1.01,1.09,1.05,1.01,1.01
CC1CCc2c(N3CCC(O)CC3)c(F)cc3c(=O)c(C(=O)O)cn1c23 (centres undefined) [Nadifloxacin],0.00794 (active),0.0399 (active),0.0237 (active),0.0176 (active),0.0102 (active),0.00997 (active),0.0247 (active),0.00372 (active)
CC1=C(/C=C/C(C)=C/C=C/C(C)=C\C(=O)O)C(C)(C)CCC1 [Isotretinoin],0.994,0.992,1,1,1.01,0.989,0.999,1
O=C(O)c1cc(=O)c2c(OCC(O)COc3cccc4oc(C(=O)O)cc(=O)c34)cccc2o1 [Cromolyn disodium salt],0.98,0.995,1,1,1.03,1.03,1.02,0.996
CCC(=O)O[C@@H](O[P@](=O)(CCCCc1ccccc1)CC(=O)N1C[C@H](C2CCCCC2)C[C@H]1C(=O)O)C(C)C [Fosinopril],1,1.04,1.05,1,0.998,1.02,1,1.01
"CC(C)Cc1ccc([C@H](C)C(=O)O)cc1 [(S,+) Ibuprofen]",1.01,0.968,0.95,0.983,0.989,0.982,0.994,1
C[C@@H]1CN(c2c(F)c(N)c3c(=O)c(C(=O)O)cn(C4CC4)c3c2F)C[C@H](C)N1 [Sparfloxacin],0.00775 (active),0.047 (active),0.0469 (active),0.0357 (active),0.0205 (active),0.0159 (active),0.0129 (active),0.00501 (active)
